In the supplement of paper PMC10498489:
About 330 (14%) of roughly 2,300 compounds showed activity. Not all results are given here. Unmarked numbers belong to inactive results.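 Rule for the calls: active = median modified Z-score above 1.96; inactive = 1.96 or below.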

System: HepG2 Srxn1-GFP reporter cells (+30 nM CDDO-Me)
Assay: Srxn1-GFP intensity median modified Z-score relative to plate median; higher = stronger NRF2 / oxidative stress reporter activation, active = hit call of the paper
Conditions: 10 µM; exposure time: 24h
Outline: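 The modified Z-score of GFP intensity was computed per plate, and the median over replicates is reported. HepG2 Srxn1-GFP BAC reporter cells in three replicate plates were treated for 24 h with compound at 10 μM plus an NRF2 activator at 30 nM (≤0.1% DMSO). Per-cell cytoplasmic GFP came from confocal images, excluding those with under 100 cells, and scaling used 1.4826 × median absolute deviation.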

SMILES	Srxn1-GFP intensity median modified Z-score
CC1CC[C@@]2(OC1)O[C@H]1CC3C4CC[C@@H]5C[C@@H](O)CC[C@]5(C)C4CC[C@]3(C)[C@H]1[C@@H]2C (stereo not given in full) [euspeclibcmpd2070]	-0.402
Cc1ccc(Cl)c(Nc2ccccc2C(=O)O)c1Cl [euspeclibcmpd2058]	0.0269
CC(C)=CCCC1(C)C=Cc2c(O)c3c(c(CC=C(C)C)c2O1)OC12C(CC4CC1C(C)(C)OC2(C=CC(C)C(=O)O)C4O)C3=O (stereo not given) [euspeclibcmpd1941]	50.9 (active)
CC1(C)C2CC[C@]3(C)C(C(=O)C=C4C5C[C@@](C)(C(=O)O)CC[C@]5(C)CC[C@]43C)[C@@]2(C)CC[C@@H]1OC(=O)CCC(=O)O (stereo not given in full) [euspeclibcmpd2080]	-0.0685
CC(C)(CO)C(=O)C(O)NCCC(=O)O (stereo not given) [euspeclibcmpd2436]	0.216
C[C@]12CCC(=O)CC1=CCC1C2[C@@H](O)C[C@@]2(C)C1CC[C@]2(O)C(=O)CO (stereo not given in full) [euspeclibcmpd5]	-0.578
OCCN1CCN(CCCN2c3ccccc3Sc3ccc(Cl)cc32)CC1 [euspeclibcmpd640]	-1.43
Nc1ccc(S(=O)(=O)N=c2nccc[nH]2)cc1 [euspeclibcmpd274]	-0.479
N=c1[nH]c(=O)c2ncn(COC(CO)CO)c2[nH]1 [euspeclibcmpd487]	0.251
O=c1c2cc(O)c(O)cc2oc2cc(O)c(C3O[C@H](CO)[C@@H](O)[C@H](O)[C@H]3O)c(O)c12 (stereo not given in full) [euspeclibcmpd1520]	-0.904
COC1=C(C)C2CC(=O)O[C@@H]3C[C@H]4C(C)=CC(OC)C(=O)[C@]4(C)C(C1=O)[C@]23C (stereo partly drawn) [euspeclibcmpd1498]	0.142
CC(=O)Nc1cccc(O)c1 [euspeclibcmpd1259]	-0.0594
COc1cc2oc3cc(OC)c(OC)c(C=CC(C)C)c3c(=O)c2c(O)c1CC=C(C)C [euspeclibcmpd1769]	-0.34
O=c1cc(-c2ccc(O)cc2)oc2ccc(O)cc12 [euspeclibcmpd1816]	1.7
O=c1[nH]cnc2[nH]cnc12 [euspeclibcmpd1584]	0.249
O=C(Cc1c[nH]c2ccccc12)NCCc1c[nH]c2ccccc12	1.76
CC(C)(CO)C(=O)C(O)NCCCO (stereo not given) [euspeclibcmpd2342]	-0.119
C[C@@H]1CN(c2c(F)c(F)c3c(=O)c(C(=O)O)cn(C4CC4)c3c2F)C[C@H](C)N1 [euspeclibcmpd981]	-0.465
COC(=O)CC1C(C)(C)C(O)C2CC3=C4CC(O)OC(c5ccoc5)C4(C)CCC3C1(C)C2=O (stereo not drawn) [euspeclibcmpd1860]	0.479
C[C@H]1c2cccc(O)c2C(=O)C2C(=O)[C@]3(O)C(=O)C(C(N)=O)C(=O)C(N(C)C)[C@@H]3[C@@H](O)[C@@H]21 (stereo not given in full) [euspeclibcmpd105]	-1.04
O=c1c(O)c(-c2ccc(O)c(O)c2)oc2cc(O)cc(O)c12	0.376
Clc1cnc(N/N=C/c2sc(N3CCCCC3)nc2-c2cccs2)c(Cl)c1	0.529
CCCCCCCCCCCCCCCC[N+](C)(C)CCN(Cc1ccc(OC)cc1)c1ncccn1 [euspeclibcmpd626]	1.67

SMILES	Srxn1-GFP intensity median modified Z-score
COc1ccc(-c2coc3c4c(c(CC=C(C)C)c(O)c3c2=O)OC(C)(C)C=C4)cc1OC [euspeclibcmpd2204]	-0.479
CO[C@H]1C[C@H](O[C@@H]2C(C)C(=O)O[C@H](C)[C@H](C)[C@H](OC(C)=O)C(C)C(=O)[C@@]3(CO3)C[C@H](C)[C@H](OC3O[C@H](C)C[C@H](N(C)C)[C@H]3OC(C)=O)[C@H]2C)O[C@@H](C)[C@@H]1OC(C)=O (stereo not given in full) [euspeclibcmpd623]	-0.159
O=C(NCCC(=O)N1CCN(Cc2ccc3c(c2)OCO3)CC1)c1ccc(Cl)cc1	1.31
CC[C@@]1(O)CC(=O)c2c(cc3c(O)c4c(O)ccc(O)c4c(O)c3c2O)C1C(=O)OC (stereo not given in full) [euspeclibcmpd1470]	70.7 (active)
COc1ccc2c(c1)C(=O)/C(=C\c1ccc(OC)c(O)c1)CO2	3.46 (active)
O=C(Nc1ccccc1)OCC(CN1CCCCC1)OC(=O)Nc1ccccc1 (stereo not given) [euspeclibcmpd499]	-0.575
S=c1ccss1 [euspeclibcmpd2055]	7.86 (active)
CCCCC(=O)O[C@H]1CCC2C3CCc4cc(O)ccc4C3CC[C@@]21C (stereo partly drawn) [euspeclibcmpd117]	-0.716
CC1(C)C(=O)C=C[C@@]2(C)C1CC(=O)[C@]1(C)C2CC[C@@]2(C)[C@H](c3ccoc3)OC(=O)C3O[C@]321 (stereo not given in full) [euspeclibcmpd1588]	13 (active)
CC(C)CC(N)C(=O)NC(C)C(=O)O (stereo not given) [euspeclibcmpd1745]	0.124
CC(C)(CO)C(=O)C(O)NCCCO (stereo not given) [euspeclibcmpd2316]	-0.0436
CC1(C)CC[C@]2(C(=O)O)CC[C@]3(C)C(=CCC4[C@@]5(C)CC[C@@H](O)C(C)(C)C5CC[C@]43C)C2C1 (stereo not given in full) [euspeclibcmpd1603]	4.09 (active)
O=C(O)CCCCC1SCC2NC(=O)NC21 (stereo not given) [euspeclibcmpd513]	-0.118
CC(C)Cn1c(=O)n(C)c(=O)c2nc[nH]c21 [euspeclibcmpd1808]	11.6 (active)
OCCN=CCNc1ccc(NCCNCCO)c2c(O)c3c(O)ccc(O)c3c(O)c12 [euspeclibcmpd568]	-1.55
CCCCNC(=O)NS(=O)(=O)c1ccc(OC)cc1	1.61
COc1cc(Cc2c[nH]c(=N)[nH]c2=N)cc(OC)c1OC [euspeclibcmpd310]	0.316
COC(=O)C1=C(C)N=C(C)C(C(=O)OCC(C)C)C1c1ccccc1[N+](=O)[O-] (stereo not drawn) [euspeclibcmpd766]	10.8 (active)
CCCCCCCCCCCCCCCC(=O)OC[C@H](NC(=O)C(Cl)Cl)[C@H](O)c1ccc([N+](=O)[O-])cc1 [euspeclibcmpd52]	0.231
CN=C(C[N+](=O)[O-])NCCSCc1csc(CN(C)C)n1 [euspeclibcmpd900]	-0.00145
CC(C)Cn1c(=O)n(C)c(=O)c2nc[nH]c21 [euspeclibcmpd2061]	0.0284
NC(C(=O)NC1C(=O)N2C(C(=O)O)=C(Cl)CSC12)c1ccccc1 (stereo not given) [euspeclibcmpd343]	-0.608
